Assay outcomes from PubChem BioAssay.
U2OS ROS induce: raises reactive oxygen species in U2OS cancer cells; AID 624156; hit rate 2% among 46,000; ROS induction (% of piperlongumine), % at 10 µM; U2OS ROS induction, H2DCF-DA fluorescence; in the data active means ROS induction above about 79%, passing the limit was not always enough
YB-1 expr inh: YB-1 expression inhibition | U2OS, qRT-PCR YB-1 vs CDIP delta delta Cp, 16 h; stronger effect = higher value; zero = DMSO, each unit about twofold | delta delta Cp (YB-1 minus CDIP) (concentration not given with the values) | hit rate 0.37% among 30,000 | AID 434959;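 active means delta delta Cp rounded down to an integer at or above 3, about 3 SD of DMSO wells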;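 further: higher means less YB-1 transcript or more CDIP transcript relative to DMSO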
Large screens that a line does not name were inactive. An excerpt weighted towards active compounds, which were near 2.1% of everything screened.

Cc1nn2c3c(cnc2c1-c1ccccc1)C(=O)CC(C)(C)C3	none (no result: YB-1 expr inh)
COc1ccc(-c2cc(C(F)(F)F)n3ncc(C(=O)NCc4nc5ccccc5[nH]4)c3n2)cc1OC	U2OS ROS induce 151.0 (no result: YB-1 expr inh)
COc1cc(C(=O)OCC2(O)COC(OCC3OC(Oc4c(OC)cc(CO)cc4OC)C(O)C(O)C3O)C2O)cc(OC)c1O (centres undefined)	YB-1 expr inh 7.1
O=C(NO)c1cccc(C(=O)N/N=C/c2ccc3ccccc3c2)c1	none
CCOC(=O)c1c(CN(CC)CC)oc2ccc(OC)cc12	none
C[C@H]1CN([C@@H](C)CO)C(=O)Cc2cc(NS(=O)(=O)c3ccc(F)cc3)ccc2O[C@H]1CN(C)Cc1ccc2c(c1)OCO2	U2OS ROS induce 109
OCCCNc1ncnc2scc(-c3ccccc3)c12	none (no result: YB-1 expr inh)
C=C(CO)C(=O)O[C@H]1CC(=C)[C@@H]2CC(=O)[C@H](C)[C@@H]2[C@H]2OC(=O)C(=C)[C@@H]21	U2OS ROS induce 122
C[C@@H]1CN([C@@H](C)CO)C(=O)c2cccc(N(C)C)c2O[C@@H]1CN(C)S(=O)(=O)c1ccc(F)cc1	none
C[C@H]1CN([C@@H](C)CO)C(=O)c2cccc(NC(=O)C3CC3)c2O[C@H]1CN(C)C(=O)Nc1ccc2c(c1)OCO2	none
C[C@@H]1CN([C@H](C)CO)C(=O)c2cccc(NC(=O)c3ccc(-c4nccs4)cc3)c2O[C@H]1CN(C)Cc1ccc(C(=O)O)cc1	none
COc1ccc2c(c1)C(=O)/C(=C/c1ccc(N(C)C)cc1)CC2	U2OS ROS induce 122 (no result: YB-1 expr inh)
C[C@@H]1CN([C@H](C)CO)C(=O)c2cc(NC(=O)c3ccncc3)ccc2O[C@@H]1CN(C)Cc1ccc(-c2ccccc2)cc1	U2OS ROS induce 112.9
C[C@@H]1CN([C@H](C)CO)C(=O)c2cccc(NC(=O)c3ccncc3)c2O[C@@H]1CN(C)C(=O)Nc1cccc2ccccc12	none
COC(=O)c1ccccc1NC(=O)c1ccccc1Br	none (no result: YB-1 expr inh)
C/C(=C/CCC(CO)C1CCC2(C)C3CCC4C(C)(C)C(OC5OC(CO)C(O)C(O)C5O)CC(O)C45CC35CCC12C)COC1OC(CO)C(O)C(O)C1O (centres undefined)	none
CSc1sc(C(=O)Sc2ccccc2)cc1S(=O)(=O)C(C)C	U2OS ROS induce 80
C[C@H](CO)N1C[C@H](C)[C@H](CN(C)Cc2ccncc2)Oc2ccc(NC(=O)CCC(F)(F)F)cc2C1=O	none
C=CCNC(=O)[C@@H]1[C@H]2C(=O)O[C@H](c3ccccc3)[C@H](c3ccccc3)N2[C@H](c2ccc(OCCO)cc2)[C@@]12C(=O)Nc1ccc(C#CC3(O)CCCCCC3)cc12	U2OS ROS induce 85.1
CC1=C(C(N)=O)C(c2ccco2)C(C(N)=O)=C(C)N1	none (no result: YB-1 expr inh)
CC(C)N(Cc1ccccc1)C(=O)COc1ccccc1	none (no result: YB-1 expr inh)
C[C@@H]1O[C@@H](Oc2ccc(-c3coc4cc(O[C@@H]5O[C@@H](C)[C@H](O)[C@@H](O)[C@H]5O)cc(O)c4c3=O)cc2)[C@H](O)[C@H](O)[C@H]1O	none
CN(C)C(=O)[C@]1(CCS(=O)(=O)c2ccccc2)N=C(c2ccc(OCCCO)cc2)O[C@@H]1c1ccccc1	U2OS ROS induce 94.8
COc1cccc2oc(-c3ccccc3)c(Br)c12	none (no result: YB-1 expr inh)
COC(=O)c1cc(O)cc(OC)c1C(=O)c1c(O)cc(C)cc1OC	none
C[C@@H]1CN([C@H](C)CO)C(=O)Cc2cc(NC(=O)C3CCCCC3)ccc2O[C@H]1CN(C)Cc1ccccc1	none
C[C@H](CO)N1C[C@H](C)[C@H](CN(C)S(C)(=O)=O)Oc2ccc(NC(=O)Cn3cnnn3)cc2CC1=O	none
COc1ccc(S(=O)(=O)N(C)C[C@H]2Oc3ccc(NS(=O)(=O)c4c(C)noc4C)cc3CC(=O)N([C@H](C)CO)C[C@H]2C)cc1	none
CCOC(=O)C(C)Sc1ncnc2c1nnn2-c1ccc(OC)cc1 (centres undefined)	U2OS ROS induce 179 (no result: YB-1 expr inh)
CC(C)CC1C(=O)N2CCC[C@H]2C2(O)O[C@](NC(=O)C3C=C4c5cccc6[nH]c(Br)c(c56)C[C@H]4N(C)C3)(C(C)C)C(=O)N12 (some centres undefined)	none
Cc1noc(C)c1S(=O)(=O)Nc1ccc2c(c1)C(=O)N([C@@H](C)CO)C[C@H](C)[C@@H](CN(C)C)O2	none
CNC[C@H]1Oc2c(NC(=O)Nc3c(C)noc3C)cccc2C(=O)N([C@@H](C)CO)C[C@@H]1C	none
C[C@H]1CN([C@@H](C)CO)C(=O)Cc2cc(N(C)C)ccc2O[C@H]1CN(C)S(=O)(=O)c1ccc(Cl)cc1	none
COc1cccc(C2=NN(C(=O)c3onc(-c4ccccc4Cl)c3C)C(c3ccco3)C2)c1 (centres undefined)	none (no result: YB-1 expr inh)
C[C@@H]1CN([C@@H](C)CO)C(=O)c2cccc(NC(=O)C3CC3)c2O[C@@H]1CN(C)C(=O)Nc1ccc2c(c1)OCO2	YB-1 expr inh 3.7
COc1cc(/C=N/NC(=O)c2ccccn2)c([N+](=O)[O-])cc1OC	none
C[C@@H]1CN([C@H](C)CO)C(=O)c2cccc(NC(=O)NC3CCCCC3)c2O[C@@H]1CN(C)S(=O)(=O)c1ccccc1	none
C=C(C(=O)O)[C@@H]1CC[C@@]2(C)CC[C@@H](O)C(=C)C2C1 (some centres undefined)	YB-1 expr inh 3.6
C[C@H]1CN([C@@H](C)CO)C(=O)c2cc(NC(=O)CCC(F)(F)F)ccc2O[C@@H]1CN(C)Cc1ccc(-c2ccccc2)cc1	U2OS ROS induce 81.8
CCC(C)NC(=O)CSc1nc2ccsc2c(=O)n1NC(=O)c1ccccc1 (centres undefined)	none (no result: YB-1 expr inh)
CC1CC(=O)C2=C(C1)C1OC1C1(O)C2C(=O)c2cccc(O)c2C1O (centres undefined)	none
C=CCNC(=O)[C@H]1[C@@H]2C(=O)O[C@@H](c3ccccc3)[C@@H](c3ccccc3)N2[C@@H](c2ccc(O)cc2)[C@]12C(=O)Nc1ccc(C#CCCO)cc12	none
COc1cc(OC)c(NC(=O)CN(C)S(=O)(=O)c2ccc(C)cc2)cc1Cl	none (no result: YB-1 expr inh)
COc1ccc(C#Cc2cnc3c(c2)C(=O)N([C@H](C)CO)C[C@H](C)[C@H](CN(C)C(=O)Nc2ccccc2)O3)cc1OC	none
C[C@@H]1CN([C@H](C)CO)C(=O)Cc2cc(NC(=O)Cc3cn(C)c4ccccc34)ccc2O[C@H]1CN(C)Cc1ccccc1	none
COc1cccc(S(=O)(=O)N(C)C[C@@H]2Oc3ncc(-c4cccc(F)c4)cc3C(=O)N([C@H](C)CO)C[C@@H]2C)c1	none
C[C@@H]1CN([C@@H](C)CO)C(=O)c2cccc(NC(=O)c3nc4ccccc4s3)c2O[C@@H]1CN(C)Cc1ccc(C(=O)Nc2ccccc2N)cc1	none
C[C@H](CO)N1C[C@H](C)[C@H](CN(C)Cc2ccc(C(=O)Nc3ccccc3N)cc2)Oc2c(NC(=O)Nc3ccc(F)cc3)cccc2C1=O	none
CCN(CC(=O)Nc1cccc(C)c1)S(=O)(=O)c1ccc(Br)cc1	U2OS ROS induce 130.5 (no result: YB-1 expr inh)
Cc1ccc(S[C@]2(C(=O)NC(C)C)CC(=O)N(C(C)C)[C@@H]2c2ccc(CO)cc2I)cc1	U2OS ROS induce 176
CC(C)NC(=O)N(C)C[C@@H]1Oc2ccc(NC(=O)Nc3ccc4c(c3)OCO4)cc2CC(=O)N([C@H](C)CO)C[C@H]1C	U2OS ROS induce 126
Cc1oc2cc(OC(C)C)ccc2c(=O)c1-c1ccc2c(c1)OCCO2	YB-1 expr inh 6.9
CCCc1ccc(-c2c(C)sc(N)c2C#N)cc1	none (no result: YB-1 expr inh)
CC(C)(C)c1ccc(S(=O)(=O)N2CCN(c3ccc([N+](=O)[O-])c(NCc4cccnc4)c3)CC2)cc1	U2OS ROS induce 98 (no result: YB-1 expr inh)
CC1=C(C/C=N/NC(=O)CCCCC(=O)NO)C(C)(C)CCC1	none
O=C1C2C3C=CC(C3)C2C(=O)N1Cc1ccco1 (centres undefined)	none (no result: YB-1 expr inh)
NC(=O)CSc1ncnc2c1nnn2Cc1ccc(F)cc1	U2OS ROS induce 135 (no result: YB-1 expr inh)
COc1ccc(S(=O)(=O)N(C)C[C@H]2Oc3ccc(NS(=O)(=O)c4ccc(Cl)cc4)cc3C(=O)N([C@@H](C)CO)C[C@H]2C)cc1	none
